ChEMBL document CHEMBL3988442, “University of Dundee, Small-Polar-MMV Screening Library” (2021)
Hit rate of the full screen: of about 48,000 compounds, about 13,000 (27%) showed an effect of 50% or more. Some of the results follow.

tested on: Wolbachia pipientis; test: Anti-Wolbachia Cell-Based Screen; assay type: functional; set-up: scale not given: in the data most compounds retested in dose-response had high values; conditions: 5 µM

Row | SMILES | Percent Effect
1 | CN(CCCOc1ccccc1)C(=O)c1csc(-c2nnc[nH]2)n1 | 111.9%
2 | NC(=O)CC1CCCCN1C(=O)Cc1cccc(Br)c1 (configuration not stated) | -22.53%
3 | COCCN1CCO[C@@H]2CN(C(=O)NCc3ccccc3)CC[C@@H]2C1.O=C(O)C(F)(F)F | -7.267%
4 | Cc1cnn(CC2CCCN2Cc2nccn2C)c1 (configuration not stated) | -1.089%
5 | Cc1nc2c(c(=O)n1C)CCN(C(=O)Cn1cccc1)CC2 | 14.88%
6 | O=C(Cc1ccc(-n2cccn2)cc1)N1CCCC(n2cccn2)C1 (configuration not stated) | 7.23%
7 | CCc1nnc2n1CCN(C(=O)c1ccc(-c3ccco3)nc1C)C2 | -7.114%
8 | Cc1ccccc1NS(=O)(=O)c1cc2c(c(C(=O)O)c1)OCCO2 | -5.791%
9 | CCS(=O)(=O)N1CCc2ccc(NC(=O)Nc3cccc(F)c3)cc21 | 144.6%
10 | COCCn1cnc2ccc(NC(=O)CCCn3cccn3)cc2c1=O | 181%
11 | CCN(C(=O)c1ccc2nnc(C3CCN(S(C)(=O)=O)C3)n2c1)C(C)C (configuration not stated) | -8.044%
12 | CCN(CC1CCCO1)C(=O)Nc1cccc(N2CCOCC2)c1 (configuration not stated) | -20.72%
13 | Cc1cc(C(=O)N(CC(=O)O)CC(C)C)ccc1F | 96.02%
14 | COc1cc(C)c(NC(=O)CCn2cccc2)cc1OC | 27.33%
15 | Cc1ccc(C(=O)N2CCC3(CC2)CN(CCN(C)C)C(=O)O3)c(F)c1 | 62.77%
16 | CCCN1CCCC1c1ccc(C(=O)N2CCOCC2)s1 (configuration not stated) | -8.147%
17 | Cc1cc(F)ccc1-n1cc(O)c(C(=O)NCC[S+](C)[O-])n1 (configuration not stated) | 102.5%
18 | CC(=O)N1CCCC1c1ccc(-c2c(C)noc2C)cn1 (configuration not stated) | -2.111%
19 | CN(C)C(=O)C1CN(Cc2ccsc2)Cc2ccnn2C1.O=C(O)C(F)(F)F (configuration not stated) | -5.507%
20 | Cc1nc(COCc2cnc3n2CCN(C(=O)C2CC2)C3C)cs1 (configuration not stated) | -5.573%
21 | COCC1CCN(c2nc(C(C)(C)C)nc3c2cnn3C)C1 (configuration not stated) | -4.471%
22 | CCCNC(=O)Cn1cc(C#N)c(=O)c2cc(Br)ccc21 | -9.356%
23 | Cc1cnn(CC2CN(CC(=O)NCc3ccccn3)CCO2)c1 (configuration not stated) | -0.3283%
24 | Cc1noc(C)c1C(=O)N1Cc2ncn(C)c2C(COCC(C)C)C1.O=C(O)C(F)(F)F (configuration not stated) | 115.1%
25 | COc1cc(C)ccc1OCCN1CC[C@@]2(O)CCNC[C@H]2C1 | 28.12%
26 | Cc1csc(-c2cccc(NC(=O)N3CCOCC3)c2)n1 | -7.869%

Row | SMILES | Percent Effect
27 | CO[C@@H]1CC[C@H]2[C@H]1OCCN2CCOCc1ccccc1.O=C(O)C(F)(F)F | 11.38%
28 | N#Cc1ccccc1CN1CCCC(c2nccn2CC2CC2)C1 (configuration not stated) | 7.864%
29 | O=C(CN1CCN(CCO)CC1)NCc1ccc(Cl)s1 | -5.807%
30 | CN(C)C(=O)c1cccc(CNc2ccc(C#N)cn2)c1 | 29.09%
31 | CNC(=O)NC(=O)CCN1CCOC(c2ccc(Br)cc2)C1 (configuration not stated) | 0.8414%
32 | CN(Cc1nnc2ccccn12)C(=O)CC1CCCCC1 | -9.634%
33 | COC(=O)CNC(=O)C1(N(C)Cc2ccccc2)Cc2ccccc2C1 | -5.057%
34 | Nc1nccc(N2CCC(Cc3ccccc3Cl)(C(=O)O)CC2)n1 | -23.92%
35 | O=C(N1CCOCC1)N1CC[C@@](O)(c2ccccc2)[C@H]2CCCC[C@@H]21 | 4.203%
36 | COCCC(=O)NCCc1nc(N(C)C)ncc1-c1ccncc1 | 140.1%
37 | CN(C)c1ccc(CCCNC(=O)Nc2ccc(C#N)cc2)cc1 | 14.16%
38 | Cc1cnc(CN(C)C2CCN(Cc3nc4c(F)cccc4[nH]3)C2)o1 (configuration not stated) | 88.38%
39 | CCCN(C)C(=O)c1cc(Br)cc(S(=O)(=O)N2CCOCC2)c1F | 6.063%
40 | CCN1CC(CN(C)Cc2nc(-c3ccc(F)cc3)oc2C)CC1=O (configuration not stated) | 117.1%
41 | Cn1c(-c2ccc(F)cc2)cn2cc(C(=O)N3CC[C@@H](O)C3)nc2c1=O | 4.586%
42 | O=C1N(CCCc2ccccc2)CCCC1(O)CNCc1ccccc1 (configuration not stated) | -2.179%
43 | Cc1ccc(N2CCc3ncc(CNc4ccccn4)n3CC2)nn1 | 114.5%
44 | Cn1ccc(NCc2cc3cc(F)ccc3o2)n1 | 107%
45 | NC(=O)C1=NC2=NS(=O)(=O)c3ccccc3N2N1Cc1ccccc1Cl | -9.423%
46 | Cn1cc(CN2CCCC(CCc3ccc(F)cc3F)C2)cn1 (configuration not stated) | 13.59%
47 | Cc1cc(C)n2nc(CC(=O)N[C@H]3C[C@H]4CN(C)CCN4C3)nc2n1 | -5.28%
48 | N#Cc1cccc(NC(=O)N2CCCC(N3CCCC3=O)C2)c1 (configuration not stated) | -2.402%
49 | CC(C)n1ncc2c1NC(=O)CSC2C(C)(C)C (configuration not stated) | 1.885%
50 | COc1ccc(OCCNCCn2cccn2)cc1 | -1.614%
51 | Cc1cncc(NCc2ccccc2N2CCOCC2)c1 | 0.5273%
52 | CC(C)(O)CNC(=O)c1sccc1Br | 4.512%

Row | SMILES | Percent Effect
53 | CC(O)CN1CCN(Cc2coc(-c3ccc(Cl)cc3)n2)CC1 (configuration not stated) | 105.9%
54 | O=C1NCCCCC1NC(=O)C1(c2ccccc2)CCOCC1 (configuration not stated) | -10.73%
55 | COc1cc2[nH]c(=O)c(CN3CCCC(CO)C3)cc2c(OC)c1OC (configuration not stated) | 1.788%
56 | Cc1ccc(NC2CCCN(C3Cc4ccccc4C3)C2)nn1 (configuration not stated) | -17.09%
57 | Cn1ncc2c(=O)[nH]c(CN(Cc3cccc(F)c3)C3CC3)nc21 | 7.175%
58 | COCc1cc(CC2(NC3CCCCC3)COC2)no1 | 18.94%
59 | Cc1ccc(C)c(OCc2cc(C(=O)N(C)CC(O)CO)no2)c1 (configuration not stated) | -202.7%
60 | O=C(CN1C=Nc2ccccc2S1(=O)=O)NC1CCCCC1 | -27.98%
61 | Cc1cccc(N2CC3(CCN(S(=O)(=O)C4CC4)C3)C2)n1.O=C(O)C(F)(F)F | 2.181%
62 | CC(C)n1ncc2c1NC(=O)CC21C(=O)Nc2c(Cl)cc(Cl)cc21 (configuration not stated) | -10.03%
63 | O=C(CCN1CCN(c2ccc3nncn3n2)CC1)NC1CCCC1 | 0.1018%
64 | CNCCCNc1nc(C2CCCC2)nc2c1cnn2C | -5.607%
65 | CO[C@@H]1CN(S(=O)(=O)c2cn(C)cn2)[C@@H]2CCCO[C@@H]21.O=C(O)C(F)(F)F | 7.147%
66 | O=C(NS(=O)(=O)c1cccc(F)c1)c1ccccc1F | -17.84%
67 | Cc1cnc(CN(C)C2CCN(Cc3nnc(C4CC4)o3)C2)o1 (configuration not stated) | 131.1%
68 | COc1ncccc1C(=O)N1CCC(CNC(C)=O)CC1 | -0.8543%
69 | COCC1Cn2nnc(-c3cnn(C)c3)c2CN1Cc1ccc(C)o1 (configuration not stated) | 87.7%
70 | CNc1ncc(C(=O)N2CCCC(CO)(CCCOC)C2)cn1 (configuration not stated) | -3.097%
71 | Cc1ccc(=O)n(Cc2csc(N(C)C3CC3)n2)n1 | 2.512%
72 | O=C(c1cccn1Cc1cccs1)N1CCN2CCCCC2C1 (configuration not stated) | 106.1%
73 | O=C(COCC1CCCO1)N1CCCN(Cc2ccccc2F)CC1 (configuration not stated) | -31.39%
74 | CCc1nc2n(n1)CC(NCCc1cccs1)CC2 (configuration not stated) | -19.61%
75 | CC(=O)N1CCCC(Cc2cnc(-c3c(C)nn(C)c3C)cn2)C1 (configuration not stated) | 146.7%
76 | Cc1cccc(CSc2ncc(Br)c(C(=O)O)n2)c1 | 160.3%
77 | O=C(CN1CCOc2ccc(Cl)cc21)NCCCn1cccn1 | -8.926%
78 | CCOC(CC)C(=O)NCc1cccc(N2CCCCC2=O)c1 (configuration not stated) | -0.7778%

Row | SMILES | Percent Effect
79 | CN1CC(=O)N(c2cccnc2)Cc2c(NC3CC3)ncnc21 | 103.4%
80 | O=C(Nc1ccccc1OCCc1ccccn1)N1CCOCC1 | 129.1%
81 | CCCS(=O)(=O)N1CCO[C@H]2[C@H](OCc3ccccn3)CC[C@@H]21.O=C(O)C(F)(F)F | -14.38%
82 | CCOCCCNC(=O)c1cn(CC)nc1C | 9.774%
83 | O=C(c1cccs1)N1CC[C@H]2C[C@@H](c3nnc(C4CC4)o3)O[C@@H]2C1 | 88.85%
84 | CC(Oc1ccccc1C(F)(F)F)C(=O)NCCCC(N)=O (configuration not stated) | -9.185%
85 | O=C(NCc1ccccc1F)NCC(O)c1cccc(F)c1 (configuration not stated) | 109.5%
86 | CCN(CC)CCCC(C)NC(=O)c1cccnc1-n1cccn1 (configuration not stated) | -4.775%
87 | Cc1cn(CC(=O)NC2CCN(CC3CC3)CC2)c2ccccc12 | -11.31%
88 | Cc1nn(C)c2nc(NC3CCNCC3)sc12 | 10.32%
89 | COC(=O)N1CC(C)=C(C)CN1C(=O)Nc1cccc(Cl)c1 | 127.6%
90 | CCN(CC)Cc1ccc(CNC(=O)C(C)(C)n2cc(Br)cn2)cc1 | 25.74%
91 | NC(=O)N1CCCC(C(=O)NCCOc2ccc3c(c2)OCO3)C1 (configuration not stated) | 6.711%
92 | Cl.Cl.Cn1cc(C(=O)NCc2cncc3c2CCN(c2ccccn2)C3)cn1 | 91.67%
93 | Cc1nc2c(c(NCc3cc4ccccc4s3)n1)CCNCC2 | -2.145%
94 | COC1CCN(C(=O)c2cc(-c3ccc(Cl)cc3)on2)CC1 | 1.194%
95 | COc1cccc(OCCN2CC[C@@](O)(C3CCOCC3)[C@H](C)C2)c1 | 98.26%
96 | CC(=O)N1CCC(NC2(Cc3cc(C(C)(C)O)on3)COC2)CC1 | 1.756%
97 | O=C(C[S+]([O-])C1CCCC1)NCCOc1cccc(Cl)c1 (configuration not stated) | -1.497%
98 | O=c1c(-c2ccnc(NC3CCOCC3)n2)cnc2sc(Cl)cn12 | -8.128%
99 | CN(Cc1cncnc1)[C@H]1CN(C(=O)c2ccc[nH]2)[C@@H]2CCCO[C@@H]21 | 103.1%
100 | COc1ccccc1CC(NC(=O)N1CCC[C@@H]1CO)C(C)C (some centres not stated) | -5.452%
101 | CS(=O)(=O)N(Cc1ccon1)c1ccc2c(c1)OCO2 | -10.09%
102 | COCCCn1cnnc1C(C)NC(=O)c1[nH]c2ccc(C)cc2c1C (configuration not stated) | 21.75%
